Measured values published in PubChem BioAssay (Tox21).
Several values for one entry are separate records, joined by “and”; a condition that tells them apart may be missing. Equal entries are not always repeated. Inconclusive results are not listed. Activity calls are given as the source filed them. Unless noted, the call rests on the fitted dose curve; in most records, active means well fitted curve in the direction sought with a large enough effect in the repeat runs; inconclusive means weak or mixed curves; inactive means no such curve, though single readings can be large; an effect the other way counts as inactive or inconclusive.

How the values were obtained:
[1] = biological target: Progesterone receptor (Homo sapiens) (UniProt P06401); assay: qHTS assay to identify small molecule agonists of the progesterone receptor (PR) signaling pathway (AID 1346784; calls by dose curve; further: nearly all actives have a fitted effect of over 30% in size)
Chain of Progesterone receptor (Homo sapiens) (P06401 whole entry, looked up): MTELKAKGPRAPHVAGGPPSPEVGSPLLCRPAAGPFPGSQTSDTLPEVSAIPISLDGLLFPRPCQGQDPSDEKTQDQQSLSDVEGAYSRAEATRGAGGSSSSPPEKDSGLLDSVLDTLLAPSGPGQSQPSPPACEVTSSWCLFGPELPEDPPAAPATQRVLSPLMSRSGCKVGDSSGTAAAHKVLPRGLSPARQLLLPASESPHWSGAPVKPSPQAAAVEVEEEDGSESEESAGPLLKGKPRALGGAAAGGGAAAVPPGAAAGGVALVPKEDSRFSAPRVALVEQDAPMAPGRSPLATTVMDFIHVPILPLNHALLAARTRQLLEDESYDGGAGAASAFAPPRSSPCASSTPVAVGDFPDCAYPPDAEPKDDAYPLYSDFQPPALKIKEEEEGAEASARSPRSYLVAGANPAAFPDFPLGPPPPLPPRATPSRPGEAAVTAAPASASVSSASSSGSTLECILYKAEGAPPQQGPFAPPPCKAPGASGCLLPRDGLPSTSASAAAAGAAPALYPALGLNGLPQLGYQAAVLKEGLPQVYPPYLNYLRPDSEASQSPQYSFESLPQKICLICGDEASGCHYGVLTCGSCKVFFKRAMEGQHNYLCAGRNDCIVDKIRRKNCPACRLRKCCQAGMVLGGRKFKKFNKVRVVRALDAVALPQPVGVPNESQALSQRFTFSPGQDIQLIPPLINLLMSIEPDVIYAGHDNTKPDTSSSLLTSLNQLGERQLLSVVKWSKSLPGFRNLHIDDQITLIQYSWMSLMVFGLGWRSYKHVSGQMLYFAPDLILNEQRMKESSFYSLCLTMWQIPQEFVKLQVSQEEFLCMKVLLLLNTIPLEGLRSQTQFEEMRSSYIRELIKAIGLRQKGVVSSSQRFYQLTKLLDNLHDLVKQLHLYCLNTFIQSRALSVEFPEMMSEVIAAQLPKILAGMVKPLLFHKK
How it was run: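 Beta-lactamase reporter read-out: after 16 hr compound treatment at 37C and a further 2 hr at room temperature with LiveBLAzer B/G FRET substrate, fluorescence was measured in PR-UAS-bla HEK 293T cells grown in 2% charcoal-stripped serum.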

[2] = biological target: Progesterone receptor (Homo sapiens) (UniProt P06401); assay: qHTS assay to identify small molecule antagonists of the progesterone receptor (PR) signaling pathway (AID 1346795; active means well fitted inhibition curve with a large enough effect in the signal ratio in the repeat runs, not every such curve was filed as active; the % refers to the signal ratio; further: potency means the concentration at half of the fitted maximal effect)
How it was run: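 Read-out is fluorescence from the LiveBLAzer B/G FRET substrate, cleaved by a UAS-controlled beta-lactamase in PR-UAS-bla HEK293T cells after 16 hr exposure to compound plus 1 nM promegestone (final), followed by 2 hr at room temperature.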

[3] = qHTS assay to identify small molecule antagonists of the progesterone receptor (PR) signaling pathway - cell viability counter screen (AID 1346798);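 further: HEK293T PR-UAS-bla cells stimulated with the agonist R5020; series mostly up to about 92 µM; nearly all actives have a fitted effect of over 50% in size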
How it was run: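 HEK293T PR-UAS-bla, 2% charcoal-stripped FBS; 4 hr pre-plate; cpd + R5020, 16 h 37C; LiveBLAzer read first; then CellTiter-Glo 30 min RT, luminescence.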

[4] = qHTS assay to identify small molecule agonists of the progesterone receptor (PR) signaling pathway - cell viability counter screen (AID 1346799; calls by dose curve; further: nearly all actives have a fitted effect of over 45% in size)
How it was run: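 Luminescence from CellTiter-Glo, added after the beta-lactamase FRET read in the same wells, gave cytotoxicity in PR-UAS-bla HEK293T cells treated with compounds for 16 hr at 37C.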

[5] = qHTS assay to identify small molecule agonists of the TGF-beta/Smad signaling pathway - cell viability counter screen (AID 1346829); further: top concentration of the series differs between compounds; nearly all actives have a fitted effect of over 45% in size
How it was run: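 SBE-bla HEK 293T cells plated overnight, compound exposure 5 hr at 37 C. Viability read in the same wells by CellTiter-Glo luminescence after 30 min at room temperature, following the beta-lactamase read.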

[6] = qHTS assay to identify small molecule agonists of the TGF-beta/Smad signaling pathway (AID 1346859; active means well fitted activation curve with a large enough effect in the signal ratio in the repeat runs, not every such curve was filed as active; the % refers to the signal ratio; further: series mostly up to about 77 µM)
How it was run: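 SBE-bla HEK 293T, 4,000 cells/well, plated o/n; cpd in DMSO, 5 hr, 37 C/5% CO2; B/G FRET substrate 2 hr RT; ex 405, em 460/530 nm.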

[7] = biological target: Thyrotropin-releasing hormone receptor (Homo sapiens) (UniProt P34981); assay: qHTS assay to identify small molecule antagonists of the thyrotropin-releasing hormone receptor (TRHR) signaling pathway (AID 1346877; active means well fitted inhibition curve with a large enough effect in the repeat runs, not every such curve was filed as active; further: series mostly up to about 51 µM)
Chain of Thyrotropin-releasing hormone receptor (Homo sapiens) (P34981 whole entry, looked up): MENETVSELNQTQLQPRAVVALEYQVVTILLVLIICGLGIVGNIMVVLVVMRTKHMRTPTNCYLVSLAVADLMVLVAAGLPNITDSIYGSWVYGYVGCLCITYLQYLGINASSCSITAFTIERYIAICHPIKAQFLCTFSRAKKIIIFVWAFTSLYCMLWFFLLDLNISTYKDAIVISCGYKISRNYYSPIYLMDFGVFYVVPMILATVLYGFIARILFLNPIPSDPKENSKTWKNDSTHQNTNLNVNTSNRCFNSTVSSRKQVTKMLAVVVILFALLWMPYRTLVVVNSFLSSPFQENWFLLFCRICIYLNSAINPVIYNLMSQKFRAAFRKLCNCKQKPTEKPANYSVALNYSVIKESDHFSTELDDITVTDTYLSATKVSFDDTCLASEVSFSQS
How it was run: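 Screening used HEK293 cells engineered with TRHR, with a brief 5 min room-temperature compound exposure preceding addition of TRH to 1 nM. The read-out was kinetic calcium-dye fluorescence, concentration-response from 15 doses in triplicate.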

[8] = biological target: Thyrotropin-releasing hormone receptor (Homo sapiens) (UniProt P34981); assay: qHTS assay to identify small molecule agonists of the thyrotropin-releasing hormone receptor (TRHR) signaling pathway (AID 1346891; calls by dose curve; further: series mostly up to about 58 µM)
How it was run: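 Intracellular calcium rise, read as fluorescence every second for 3 min, served as the agonist signal in dye-loaded HEK293 cells expressing TRHR; each compound ran at 15 concentrations in triplicate.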

[9] = Human pregnane X receptor (PXR) small molecule agonists, qHTS cell viability counter screen (AID 1346977); further: nearly all actives have a fitted effect of over 50% in size
How it was run: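 PXR-Luc HepG2, 2,000 cells/well, 5% charcoal-stripped FBS; 5hr settle; cpd 24hr, 37C/5% CO2; CellTiter-Fluor at 23hr, read 1hr later (fluorescence).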

[10] = Caspase-3/7 induction in HepG2 cells by small molecules, qHTS assay (AID 1346978); further: nearly all actives have a fitted effect of over 15% in size
How it was run: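 Wild-type HepG2 cells, 2,000/well, settled 5 hr at 37 C and 5% CO2, then compound-treated for 17 hr; caspase-3/7 activity read by luminescent Caspase-Glo 3/7 after 30 min at room temperature.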

[11] = Caspase-3/7 induction in CHO-K1 cells by small molecules, qHTS cell viability counter screen (AID 1346979); further: nearly all actives have a fitted effect of over 35% in size; further: potency means the concentration at half of the fitted maximal effect
How it was run: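 Cells (CHO-K1, wild type) are plated at 1,500 per well and incubated 5hr. Test compounds in DMSO are then pinned in, followed by 16hr at 37C and 5% CO2. Viability is read by CellTiter-Fluor fluorescence after 1hr.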

[12] = Caspase-3/7 induction in CHO-K1 cells by small molecules, qHTS assay (AID 1346980); further: nearly all actives have a fitted effect of over 15% in size
How it was run: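 Wild-type CHO-K1 cells exposed to compounds for 17hr at 37 C, 5% CO2. Caspase-3/7 activity then measured by Caspase-Glo 3/7 luminescence after 30min at room temperature.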

[13] = Caspase-3/7 induction in HepG2 cells by small molecules, qHTS cell viability counter screen (AID 1346981); further: series mostly up to about 92 µM; nearly all actives have a fitted effect of over 30% in size
How it was run: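 Multiplexed with the caspase-3/7 assay: HepG2 cells, 16 hr compound treatment, CellTiter-Fluor viability detection by fluorescence.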

[14] = biological target: Nuclear receptor subfamily 1 group I member 2 (Homo sapiens) (UniProt O75469); assay: CYP3A4 induction through human pregnane X receptor (PXR) by small molecules, qHTS assay (AID 1346984); further: nearly all actives have a fitted effect of over 40% in size
Chain of Nuclear receptor subfamily 1 group I member 2 (Homo sapiens) (O75469 whole entry, looked up): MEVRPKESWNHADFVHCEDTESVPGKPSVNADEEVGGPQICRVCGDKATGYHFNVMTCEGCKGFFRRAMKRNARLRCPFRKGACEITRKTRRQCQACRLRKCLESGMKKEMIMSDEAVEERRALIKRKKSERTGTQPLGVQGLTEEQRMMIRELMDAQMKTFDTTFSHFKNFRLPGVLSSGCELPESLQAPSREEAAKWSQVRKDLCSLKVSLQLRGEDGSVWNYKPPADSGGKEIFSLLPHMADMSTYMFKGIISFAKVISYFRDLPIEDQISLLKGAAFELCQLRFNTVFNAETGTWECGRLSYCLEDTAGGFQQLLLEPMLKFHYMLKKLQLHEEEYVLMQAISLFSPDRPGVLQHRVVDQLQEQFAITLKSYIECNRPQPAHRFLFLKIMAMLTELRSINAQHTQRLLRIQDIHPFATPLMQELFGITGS
How it was run: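 qHTS, concentration-response format: HepG2 DPX-2 line, PXR/CYP3A4-luc. Exposure 24 h, 37C. Substrate Luciferin-IPA 3uM final, 3 h. Detection One-Glo, 30 min RT.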

[15] = biological target: Cytochrome P450 2D6 (Homo sapiens) (UniProt P10635); assay: Cytochrome P450 Family 2 Subfamily D Member 6 (CYP2D6) small molecule antagonists: luciferase reporter qHTS assay (AID 1671196); further: nearly all actives have a fitted effect of over 50% in size; further: potency means the concentration at half of the fitted maximal effect
Chain of Cytochrome P450 2D6 (Homo sapiens) (P10635 whole entry, looked up): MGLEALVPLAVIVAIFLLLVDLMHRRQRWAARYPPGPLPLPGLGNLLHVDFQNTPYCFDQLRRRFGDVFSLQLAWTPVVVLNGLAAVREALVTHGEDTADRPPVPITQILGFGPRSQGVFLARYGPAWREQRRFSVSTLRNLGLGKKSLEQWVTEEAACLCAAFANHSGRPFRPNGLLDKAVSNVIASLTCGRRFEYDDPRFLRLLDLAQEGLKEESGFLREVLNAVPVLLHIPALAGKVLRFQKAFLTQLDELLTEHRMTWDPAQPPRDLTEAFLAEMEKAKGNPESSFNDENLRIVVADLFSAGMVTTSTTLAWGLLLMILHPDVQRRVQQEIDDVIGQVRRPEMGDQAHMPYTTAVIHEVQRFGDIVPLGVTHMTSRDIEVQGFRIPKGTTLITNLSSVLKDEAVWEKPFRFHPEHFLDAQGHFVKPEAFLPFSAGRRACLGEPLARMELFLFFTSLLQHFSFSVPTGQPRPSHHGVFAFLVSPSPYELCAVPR
How it was run: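 Luminescence (RLU), read 20 min after detection reagent, indicated CYP2D6 conversion of proluciferin to luciferin during a 1 h NADPH-dependent reaction at room temperature.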

[16] = biological target: Cytochrome P450 2C19 (Homo sapiens) (UniProt P33261); assay: Cytochrome P450 Family 2 Subfamily C Member 19 (CYP2C19) small molecule antagonists: luciferase reporter qHTS assay (AID 1671197); further: nearly all actives have a fitted effect of over 65% in size; further: potency means the concentration at half of the fitted maximal effect
Chain of Cytochrome P450 2C19 (Homo sapiens) (P33261 whole entry, looked up): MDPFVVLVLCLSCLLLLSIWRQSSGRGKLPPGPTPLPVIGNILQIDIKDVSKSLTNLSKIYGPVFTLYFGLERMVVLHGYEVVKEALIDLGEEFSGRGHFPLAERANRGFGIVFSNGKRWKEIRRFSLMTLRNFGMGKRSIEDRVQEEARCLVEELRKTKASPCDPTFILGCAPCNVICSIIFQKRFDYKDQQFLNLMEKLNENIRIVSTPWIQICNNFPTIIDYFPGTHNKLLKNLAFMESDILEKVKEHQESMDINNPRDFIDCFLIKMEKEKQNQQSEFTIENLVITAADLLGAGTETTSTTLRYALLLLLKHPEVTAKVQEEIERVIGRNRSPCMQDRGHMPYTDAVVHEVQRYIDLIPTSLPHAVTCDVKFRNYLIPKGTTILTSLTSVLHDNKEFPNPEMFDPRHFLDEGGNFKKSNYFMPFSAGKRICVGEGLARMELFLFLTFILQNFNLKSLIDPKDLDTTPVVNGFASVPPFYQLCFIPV
How it was run: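 P450-Glo CYP2C19 system: enzyme-substrate mix with compound 10 min at room temperature, then NADPH regeneration solution, 1 h at 37C. Proluciferin-to-luciferin conversion detected by luminescence after 20 min with detection reagent; ketoconazole as positive control.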

[17] = biological target: Nuclear receptor subfamily 1 group I member 2 (Homo sapiens) (UniProt O75469); assay: Human pregnane X receptor (PXR) small molecule agonists, qHTS assay (AID 1346982); further: nearly all actives have a fitted effect of over 35% in size; further: potency means the concentration at half of the fitted maximal effect
How it was run: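 We seeded PXR-Luc HepG2 cells in assay medium containing 5% charcoal-stripped FBS, added compounds 5 hr later, incubated 24 hr, and read luminescence with ONE-Glo reagent.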

[18] = qHTS assay to identify small molecule antagonists of the TGF-beta/Smad signaling pathway - cell viability counter screen (AID 1346824); further: nearly all actives have a fitted effect of over 50% in size
How it was run: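 SBE-bla HEK 293T cells, incubated overnight, then compound plus 0.25 ng/mL TGF-beta1 (stock added) for 5 hr at 37 C. Viability was read in the same wells by CellTiter-Glo luminescence after 30 min at room temperature.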
On the % scale 0 is the no-effect control and ±100 the full control effect.

O=c1[nH]c(=O)n([C@H]2C[C@H](O)[C@@H](CO)O2)cc1F
inactive: Potency [1] | Potency [2] | Potency [3] | Potency [4] | Potency [5] | Potency [6] | Potency [7] | outcome [8] | Potency [9] | Potency [10] | Potency [11] | Potency [12] | Potency [13] | Potency [14] | Potency [15] | Potency [16]

O=C(O)Cc1ccc2c(c1)C(=O)c1ccccc1CO2
inactive: Potency [1] | Potency [2] | Potency [3] | Potency [4] | Potency [5] | Potency [9] | Potency [12] | Potency [13] | Potency [17] | Potency [15] | Potency [16]

CCN(CCN)c1cccc(C)c1
active: Potency [17] 61.7 µM and 61.1 µM | Potency [15] 2.54 µM and 10 µM | Potency [16] 7.17 µM and 35.6 µM
inactive: Potency [1] | Potency [2] | Potency [3] | Potency [4] | Potency [5] | Potency [6] | Potency [7] | outcome [8] | Potency [9] | Potency [11] | Potency [12] | Potency [13]

C=Cc1ccccc1C=C
active: Potency [17] 109 µM | Potency [15] 79.4 µM
inactive: Potency [1] | Potency [2] | Potency [3] | Potency [4] | Potency [5] | Potency [6] | Potency [7] | outcome [8] | Potency [9] | Potency [10] | Potency [11] | Potency [12] | Potency [13]

CC[C@H](C)COC(=O)/C=C/c1ccc(N=Cc2ccc(OC)cc2)cc1
inactive: Potency [1] | Potency [3] | Potency [4] | Potency [18] | Potency [6] | Potency [9] | Potency [10] | Potency [12] | Potency [13]
active: Potency [2] 30.6 µM | Potency [11] 61 µM | Potency [17] 30.6 µM | Potency [15] 70.9 µM | Potency [16] 893 nM

CC(=O)Oc1cc2c(s1)CCN(C(C(=O)C1CC1)c1ccccc1F)C2 (centres undefined)
inactive: Potency [1] | Potency [3] | Potency [4] | Potency [18] | Potency [5] | Potency [6] | Potency [7] | outcome [8] | Potency [9] | Potency [10] | Potency [11] | Potency [12] | Potency [13]
active: Potency [17] 26.6 µM | Potency [15] 8.71 µM | Potency [16] 6920 nM

CC(C)(C)CC(C)(C)c1ccc(Nc2ccc(C(C)(C)CC(C)(C)C)cc2)cc1
inactive: activation [1] -0.254% [at 8.39 µM] | activity change, negative = cytotoxicity [3] -7.66% [at 8.39 µM] | activity change, negative = cytotoxicity [4] 8.24% [at 8.39 µM] | viability change, negative = cytotoxic [18] 15.5% [at 6.97 µM] | activity change, negative = cytotoxicity [5] 1.44% [at 6.97 µM] | activation [6] 1.28% [at 6.97 µM] | activity, negative = inhibition [7] -2.04% [at 4.65 µM] | activation [8] -0.0029% [at 5.23 µM] | activity change, negative = cytotoxicity [9] 1.07% [at 8.39 µM] | caspase activation [10] 1.74% [at 8.39 µM] | caspase-3/7 activation [12] 2.02% [at 8.39 µM] | activation [17] 4.4% [at 8.39 µM]
